Bioassay records (PubChem BioAssay)
Rows were chosen to be rich in hits. Some 2.8% of all compounds tested hit in one or more screens of this group.
GAA850 FXN act – increases GAA850 frataxin promoter reporter activity | HEK293 lucGAA850 FXN promoter luciferase reporter, 24 h; percent of 10 µM SAHA response | activation, % at 6 µM | hit rate 0.56% among 360,000 | AID 540364;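 active = activation above the average of all compounds screened plus 3 SD, cutoff fixed separately per campaign, cut at about 7.5% in these data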
Wnt bcat act – Wnt/beta-catenin pathway activation | Wnt/beta-catenin reporter cell assay, activator, plate reader | activation, % at 9.35 µM | hit rate 1.2% among 300,000 | AID 743398; in the data active = activation above about 30%, passing the limit was not always enough; inconclusive = no clear call, values can overlap the other calls
esBAF inh – blocks esBAF chromatin remodeling in mouse ES cells | reporter increase, % at 12.5 µM | Bmi1-luciferase knock-in reporter, 24 h; 100% = twice the neutral-well signal | hit rate 2% among 350,000; in the data active = activation above about 40%; inconclusive = no clear call, values can overlap the other calls;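 note: a rise in the Bmi1 reporter signal indicates esBAF inhibition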
MITF TRPM1 HTS – MITF TRPM1 promoter activation in melanoma cells; SK-MEL-5 TRPM1-promoter luciferase, 24 h; % of positive control, neutral wells = 0; activation, % at 12.5 µM; hit rate 0.75% among 300,000;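 active = mean activation of at least 80% with every replicate also reaching 80%; inconclusive = mean reaches 80% but some replicate falls short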
Numbers stand for hits; i = inactive; ? = inconclusive; nt = not tested or not shown.

SMILES	GAA850 FXN act	Wnt bcat act	esBAF inh	MITF TRPM1 HTS
CC(=O)Nc1ccc(/C=C/c2nc3ccccc3o2)cc1	i	51.6	i	i
COc1ccc(CCNS(=O)(=O)CCNC(=O)c2ccccc2)cc1	i	i	i	i
C=CCSc1n[nH]c(-c2ccc(OCCC)cc2)n1	i	i	73.7	92.1
CCOC(=O)c1sc(=NC(=O)c2cccs2)n(C)c1C	i	39.4	i	i
CCOC(=O)Cc1csc(NC(=O)c2sc3nc4ccc(C)cc4cc3c2N)n1	i	nt	i	nt
C[C@H](CO)N1C[C@H](C)[C@@H](CN(C)Cc2ccc(C(=O)O)cc2)Oc2ccc(NC(=O)Nc3cccc4ccccc34)cc2CC1=O	nt	nt	i	nt
COCC(=O)Nc1ccc2c(c1)[C@H]1C[C@@H](CC(=O)NC3CCCC3)O[C@H](CO)[C@H]1O2	nt	nt	i	nt
O=C(Nc1ccc(F)cc1F)c1ccc2nc(N3CCOCC3)sc2c1	i	i	41.7	nt
C[C@H]1CN([C@@H](C)CO)C(=O)CCCn2nncc2CO[C@H]1CN(C)C(=O)Nc1ccc(N2CCN(C)CC2)cc1	nt	nt	i	nt
CCOc1c(Cl)cc(C2NC(=O)NC(C)=C2C(=O)NCc2ccccc2)cc1OC (stereo unspecified)	i	nt	50.0	i
Cc1ccccc1OCCCCn1cnc2ccccc21	i	nt	i	nt
O=C(Nc1nc(COc2ccccc2)cs1)C1CCC1	i	46	64	i
O=[N+]([O-])c1ccccc1CSc1nnc2ccccn12	i	i	62.7	i
Cc1ccc(C2=NN(S(C)(=O)=O)C(c3ccc4c(c3)OCO4)C2)cc1 (stereo unspecified)	i	50.3	nt	i
Oc1ccccc1C=NNC(=S)NC1CC2C=CC1C2 (stereo unspecified)	i	i	70	nt
COc1cccc(C=NNC(=S)NC2CC3CCC2C3)c1O (stereo unspecified)	nt	37	nt	nt
C[C@H]1CN([C@@H](C)CO)C(=O)CCCn2cc(nn2)CO[C@@H]1CN(C)Cc1ccc2cccnc2c1	nt	nt	i	nt
Cc1ccnc(N2CCCC(C(=O)Nc3ccc(C)c(C)c3)C2)n1 (stereo unspecified)	i	i	i	i
CC(C)Oc1cc(O)c2c(=O)c(-c3ccc(O)cc3)coc2c1	i	i	i	i
Cc1noc(C)c1NC(=O)N(C)C[C@H]1Oc2ccc(NC(=O)NC3CCCCC3)cc2C(=O)N([C@@H](C)CO)C[C@@H]1C	nt	nt	i	nt
CC1(C(=O)NS(=O)(=O)c2cccc(C#N)c2)CCN1C(=O)C1CCCCC1 (stereo unspecified)	i	35.3	i	nt
COc1ccc(-c2noc(CCCCC(=O)N3CCN(c4cc(C)ccc4C)CC3)n2)cc1	i	i	i	i
Cc1ccc(-c2nc3c(c(=O)c4ccccc4n3C)c(=O)n2-c2ccc(F)cc2)cc1	i	i	nt	i
CC(=O)c1ccc(Nc2ncnc3c2oc2ccccc23)cc1	i	nt	64.7	i
Cc1ccc(C(=O)NNC(=O)c2ccco2)cc1	i	i	51	i
SMILES	GAA850 FXN act	Wnt bcat act	esBAF inh	MITF TRPM1 HTS
C[C@@H]1CN([C@H](C)CO)C(=O)c2cc(-c3ccccc3)cnc2O[C@@H]1CN(C)C(=O)NC1CCCC1	nt	nt	i	nt
O=Cc1cn(-c2ccccc2)nc1-c1ccc2c(c1)OCCO2	i	nt	49.6	i
COc1cccc2cc(C(C)=O)oc12	i	i	i	i
CCN(CC)C(=O)CSc1nc2ccc(NC(=O)CSc3nccn3C)cc2s1	i	i	78.5	i
O=C(CC(=O)c1ccccc1)Nc1ccc(Cl)cc1	i	i	?	111.2
COc1ccc(C(=O)C(=NNc2ccccc2)c2ccc(OC)cc2)cc1	i	i	i	i
Cn1ccnc1SCC(=O)Nc1cccc(C(F)(F)F)c1	i	nt	i	i
CC(C)c1cn(CC[C@H]2CC[C@@H](NC(=O)c3cccc(F)c3)[C@H](CO)O2)nn1	nt	nt	i	nt
CC(C)C(=O)Nc1nc2cc3c(cc2s1)OCO3	i	i	68	nt
C[C@H]1CN([C@@H](C)CO)C(=O)c2cc(NS(=O)(=O)c3cccs3)ccc2O[C@@H]1CN(C)S(=O)(=O)c1ccc(F)cc1	nt	nt	i	nt
NC(=O)c1ccsc1NC(=O)COC(=O)c1ccccc1F	i	i	i	i
CCc1cc(C(=O)c2ccccc2OC)c(N)s1	i	nt	i	i
Cc1ccc(-c2cc(-c3ccccc3)no2)cc1	i	i	i	i
COc1cccc(-c2cc3nc(NCc4cccnc4)n(C)c(=O)c3s2)c1	i	i	46	nt
CS(=O)(=O)n1c2ccccc2c(=O)n1-c1ccccc1CCl	nt	i	55.5	nt
Cc1ccc2cc3cc(C(=O)NC4CC4)oc3nc2c1	i	31.2	45.5	i
O=C(N/N=C/c1ccc(Cl)cc1Cl)c1n[nH]c2c1CCCC2	i	nt	nt	i
Clc1ccc(C=NNc2ccccn2)c(Cl)c1	i	i	43	i
CNC[C@H]1Oc2ccc(NC(=O)Cc3cn(C)c4ccccc34)cc2CC(=O)N([C@H](C)CO)C[C@@H]1C	nt	nt	i	nt
O=c1c2ccccc2oc2c1oc1ccccc12	i	i	54	103
c1ccc(-n2ncc3c(N4CCC5(CC4)OCCO5)ncnc32)cc1	i	nt	54.6	93.2
COc1ccc(-c2cc3cc(OC)c(OC)cc3cn2)cc1	i	?	67.6	i
Cc1ccc2nc(N/N=C/c3ccccc3F)nc(-c3ccccc3)c2c1	i	i	nt	i
CC(C)c1ccc(CNc2ccc([N+](=O)[O-])cn2)cc1	i	i	nt	88.8
Fc1cccc2sc(Nc3nnc(-c4ccco4)o3)nc12	i	38	i	i
SMILES	GAA850 FXN act	Wnt bcat act	esBAF inh	MITF TRPM1 HTS
CC(=O)Nc1ccc2ccccc2c1	i	nt	i	i
C[C@H](NC(=O)N(C)C[C@@H]1OCc2ccccc2-c2c(n(C)c3ccccc23)C(=O)N([C@@H](C)CO)C[C@H]1C)c1ccccc1	nt	nt	i	nt
Cc1ccc2cc3cc(C(=O)NCCC(C)C)oc3nc2c1	i	nt	nt	i
C=CCNC(=O)c1c(Cl)cnn1-c1ccc(C)cc1	i	i	nt	i
O=C([C@@H]1[C@@H](CO)[C@@H]2Cn3c(cccc3=O)[C@H]1N2Cc1cocn1)N1CCCCC1	nt	nt	i	nt
CN1CCN(C(=O)C[C@@H]2C[C@@H]3c4cc(NC(=O)NC5CCCCC5)ccc4O[C@@H]3[C@@H](CO)O2)CC1	nt	nt	i	nt
O=C(Nc1cccc(-c2nc3ccccc3o2)c1)c1cccnc1	i	i	nt	i
Cc1cc(=O)[nH]c(N/N=C/c2c[nH]c3ccccc23)n1	i	i	i	i
O=C(NCC1CC1)Nc1ccc(Cl)cc1	i	i	67.9	?
O=C(Nc1ccccc1)c1ccc2ccccc2n1	i	i	i	i
CC(=O)Nc1cc2c(cc1Cl)-c1ccccc1C2	i	i	51.8	i
CC[n+]1c(/C=C/c2cc([N+](=O)[O-])ccc2O)ccc2ccccc21	i	i	42.9	nt
O=C([C@@H]1[C@@H](CO)[C@@H]2Cn3c(cccc3=O)[C@H]1N2CC1CC1)N1CCc2ccccc2C1	nt	nt	i	nt
Cc1ccc(-c2nc(N)n(C(=O)c3cccnc3)n2)cc1	i	i	43	nt
COc1cc2oc3ccccc3c(=O)c2cc1OC	i	nt	i	i
CCCNC(=O)N1C[C@H]2[C@@H](c3ccccc31)[C@H](CO)N2Cc1ccc(F)cc1	nt	nt	i	nt
COc1cc(SC)ccc1C(=O)Nc1cccc(C2OCCCO2)c1	i	i	68	i
